PubChem BioAssay (Tox21)
Values without a mark were called inactive. Records with an inconclusive call do not appear. Calls of active or inactive are those of the source. Unless noted, calls follow the shape of the full dose curve.

Experiment: qHTS assay for small molecules that induce genotoxicity in human embryonic kidney cells expressing luciferase-tagged ATAD5 - cell viability (AID 651634); also: nearly all actives have a fitted effect of over 25% in size
Conditions: HEK293T ATAD5-luc cells viability, CellTiter-Fluor, 15.5 h; series mostly up to 83.3 µM; activity, negative = cytotoxicity: at the top concentration
How it was run: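 Cells (HEK293T, luciferase-tagged ATAD5) are seeded at 2,000 per well, dosed with compound or DMSO vehicle, and incubated 15.5 hr at 37C and 5% CO2. CellTiter-Fluor is added for 30 min before fluorescence is measured.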
% is scaled to controls: 0 for no effect and ±100 for the full control effect.

Row | SMILES | activity, negative = cytotoxicity | Potency
1 | N#Cc1c(Cl)cccc1Cl | 8.4% | –
2 | CCC(C)n1c(=O)[nH]c(C)c(Br)c1=O (stereo unspecified) | 10.5% | –
3 | CCC(=O)c1ccccc1 | -11.2% | –
4 | CCOC(=O)N(C)C(=O)CSP(=S)(OCC)OCC | 14.9% | –
5 | CCC1(c2ccccc2)C(=O)NC(=O)NC1=O | – | inactive
6 | ClC(Br)Br | 6.65% | –
7 | CCNc1nc(NC(C)C)nc(OC)n1 | 6.97% | –
8 | O=S(=O)(O)C(F)(F)C(F)(F)C(F)(F)C(F)(F)C(F)(F)C(F)(F)F | 22.3% | –
9 | O=CNC(N1CCN(C(NC=O)C(Cl)(Cl)Cl)CC1)C(Cl)(Cl)Cl (stereo unspecified) | 10.5% | –
10 | C=C(C)CN(CC)c1c([N+](=O)[O-])cc(C(F)(F)F)cc1[N+](=O)[O-] | 9.55% | –
11 | CCC1(c2ccccc2)C(=O)N=C(O)NC1=O (stereo unspecified) | -3.53% | –
12 | COP(N)(=S)Oc1ccccc1C(=O)OC(C)C (stereo unspecified) | 28% | –
13 | CN1C[C@@H](NS(=O)(=O)N(C)C)C[C@@H]2c3cccc4c3c(cn4C)C[C@H]21 | -9.06% | –
14 | CCOP(=S)(Oc1cnc(C(C)(C)C)nc1)OC(C)C (stereo unspecified) | -4.58% | –
15 | Clc1cccc(N2CCNCC2)c1 | 25.8% | –
16 | CC(C)CP(=S)(S)CC(C)C | 3.87% | –
17 | Cc1cc(C)nc(Nc2ccccc2)n1 | -6.23% | –
18 | CN(N=O)C(N)=O | -16.6% | –

Row | SMILES | activity, negative = cytotoxicity | Potency
19 | N#CC(Cl)(Cl)Cl | -7.3% | –
20 | C#C[C@]1(O)C=C[C@H]2[C@@H]3CCC4=CC(=O)CC[C@@H]4[C@H]3CC[C@@]21CC | -13% | –
21 | Nc1ccccc1Cl | 6.76% | –
22 | Cc1cccc(C#N)c1 | -6.19% | –
23 | CN1CCC(O)(c2ccc(F)cc2)C(C(=O)c2ccc(F)cc2)C1 (stereo unspecified) | 13.4% | –
24 | ClCC(Cl)(Cl)Cl | -5.91% [at 95.3 µM] | –
25 | CCC/C(=N\OCC)C1=C(O)CC(CC(C)SCC)CC1=O (stereo unspecified) | 17% [at 95.3 µM] | –
26 | Cc1cnc[nH]1 | -8.82% | –
27 | [O]=[Cd] | – | inactive
28 | CCOC(=O)NC(=S)Nc1ccccc1NC(=S)NC(=O)OCC | -7.48% | –
29 | C=C(C)[C@@H]1CC=C(C=O)CC1 | -5.76% | –
30 | O=C(N[C@H]1CN2CCC1CC2)c1cc2ccoc2cn1 | 28.7% | –
31 | CNC(=O)O/N=C(\C)SC | 16.7% | –
32 | O=NN1CCN(N=O)CC1 | 2.08% | –
33 | C[C@@H]1CN(C2CCC(C#N)(c3ccc(F)cc3)CC2)CC[C@]1(C(=O)O)c1ccccc1 (stereo partly specified) | 23.7% [at 39.1 µM] | –
34 | CCS(=O)(=O)CCSP(=O)(OC)OC | 4.26% | –
35 | CC(CC(C#N)(c1ccccc1)c1ccccc1)N(C)C (stereo unspecified) | 4.26% | –

Experiment: qHTS assay for small molecule disruptors of the mitochondrial membrane potential - cell viability (AID 720634);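 also: human HepG2 liver cancer cells; nearly all actives have a fitted effect of over 20% in size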
Conditions: HepG2 viability, ATP luminescence (CellTiter-Glo), 1 h; series mostly up to 83.2 µM; activity change, negative = cytotoxicity: at the top concentration
How it was run: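 Cytotoxicity was measured by ATP quantitation in HepG2 wells that had first been treated with compound for 1 hr and stained with m-MPI dye; CellTiter-Glo incubation was 30 min at room temperature.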

Row | SMILES | activity change, negative = cytotoxicity | Potency
36 | N#Cc1c(Cl)cccc1Cl | 7.2% | –
37 | CCC(C)n1c(=O)[nH]c(C)c(Br)c1=O (stereo unspecified) | -3.83% | –
38 | CCC(=O)c1ccccc1 | -9.69% | –
39 | CCOC(=O)N(C)C(=O)CSP(=S)(OCC)OCC | -19.2% | –
40 | CCC1(c2ccccc2)C(=O)NC(=O)NC1=O | – | inactive
41 | ClC(Br)Br | 7.4% | –
42 | CCNc1nc(NC(C)C)nc(OC)n1 | -14.6% | –
43 | O=S(=O)(O)C(F)(F)C(F)(F)C(F)(F)C(F)(F)C(F)(F)C(F)(F)F | -12.7% | –
44 | O=CNC(N1CCN(C(NC=O)C(Cl)(Cl)Cl)CC1)C(Cl)(Cl)Cl (stereo unspecified) | -12.1% | –
45 | C=C(C)CN(CC)c1c([N+](=O)[O-])cc(C(F)(F)F)cc1[N+](=O)[O-] | -8.44% | –
46 | CCC1(c2ccccc2)C(=O)N=C(O)NC1=O (stereo unspecified) | 2.91% | –
47 | COP(N)(=S)Oc1ccccc1C(=O)OC(C)C (stereo unspecified) | 11.4% | –
48 | CN1C[C@@H](NS(=O)(=O)N(C)C)C[C@@H]2c3cccc4c3c(cn4C)C[C@H]21 | -1.39% | –
49 | CCOP(=S)(Oc1cnc(C(C)(C)C)nc1)OC(C)C (stereo unspecified) | -19.5% | –
50 | Clc1cccc(N2CCNCC2)c1 | 4.81% | –
51 | CC(C)CP(=S)(S)CC(C)C | -6.75% | –
52 | Cc1cc(C)nc(Nc2ccccc2)n1 | 9.12% | –
53 | CN(N=O)C(N)=O | 11.1% | –

Row | SMILES | activity change, negative = cytotoxicity | Potency
54 | N#CC(Cl)(Cl)Cl | -4.08% | –
55 | C#C[C@]1(O)C=C[C@H]2[C@@H]3CCC4=CC(=O)CC[C@@H]4[C@H]3CC[C@@]21CC | -10.4% | –
56 | Nc1ccccc1Cl | 4.13% | –
57 | Cc1cccc(C#N)c1 | 6.32% | –
58 | CN1CCC(O)(c2ccc(F)cc2)C(C(=O)c2ccc(F)cc2)C1 (stereo unspecified) | 19.1% | –
59 | ClCC(Cl)(Cl)Cl | -6.76% [at 95.3 µM] | –
60 | CCC/C(=N\OCC)C1=C(O)CC(CC(C)SCC)CC1=O (stereo unspecified) | 4.93% [at 95.3 µM] | –
61 | Cc1cnc[nH]1 | 8.27% | –
62 | [O]=[Cd] | – | inactive
63 | CCOC(=O)NC(=S)Nc1ccccc1NC(=S)NC(=O)OCC | -10.1% | –
64 | C=C(C)[C@@H]1CC=C(C=O)CC1 | -10.1% | –
65 | O=C(N[C@H]1CN2CCC1CC2)c1cc2ccoc2cn1 | 7.93% | –
66 | CNC(=O)O/N=C(\C)SC | 8.25% | –
67 | O=NN1CCN(N=O)CC1 | 6.64% | –
68 | C[C@@H]1CN(C2CCC(C#N)(c3ccc(F)cc3)CC2)CC[C@]1(C(=O)O)c1ccccc1 (stereo partly specified) | -6.28% [at 39.1 µM] | –
69 | CCS(=O)(=O)CCSP(=O)(OC)OC | 17.2% | –
70 | CC(CC(C#N)(c1ccccc1)c1ccccc1)N(C)C (stereo unspecified) | 10.6% | –

Experiment: qHTS assay to test for compound auto fluorescence at 590 nm (red) in HepG2 cells (AID 720674; active = well fitted curve in the direction sought with a large enough effect in the repeat runs)
Conditions: HepG2 autofluorescence, red 540/590 nm, 1 h; series mostly up to 91.3 µM; fluorescence, relative to Rose Bengal: at the top concentration
How it was run: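 Intrinsic compound fluorescence in the red window (Ex/Em 540/590 nm) is measured in attached HepG2 cells exposed for 1 hr, DMSO vehicle as baseline, benchmarked to Rose Bengal sodium.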

Row | SMILES | fluorescence, relative to Rose Bengal | outcome
71 | N#Cc1c(Cl)cccc1Cl | 0.125% | –
72 | CCC(C)n1c(=O)[nH]c(C)c(Br)c1=O (stereo unspecified) | 0.0003% | –
73 | CCC(=O)c1ccccc1 | 0.0695% | –
74 | CCC1(c2ccccc2)C(=O)NC(=O)NC1=O | – | inactive
75 | ClC(Br)Br | -0.0299% | –
76 | CCNc1nc(NC(C)C)nc(OC)n1 | 0.171% | –
77 | O=S(=O)(O)C(F)(F)C(F)(F)C(F)(F)C(F)(F)C(F)(F)C(F)(F)F | 0.259% | –
78 | O=CNC(N1CCN(C(NC=O)C(Cl)(Cl)Cl)CC1)C(Cl)(Cl)Cl (stereo unspecified) | -0.19% | –
79 | C=C(C)CN(CC)c1c([N+](=O)[O-])cc(C(F)(F)F)cc1[N+](=O)[O-] | -0.0535% | –
80 | CCC1(c2ccccc2)C(=O)N=C(O)NC1=O (stereo unspecified) | 0.0475% | –
81 | COP(N)(=S)Oc1ccccc1C(=O)OC(C)C (stereo unspecified) | -0.183% | –
82 | CN1C[C@@H](NS(=O)(=O)N(C)C)C[C@@H]2c3cccc4c3c(cn4C)C[C@H]21 | -0.774% [at 46 µM] | –
83 | CCOP(=S)(Oc1cnc(C(C)(C)C)nc1)OC(C)C (stereo unspecified) | -0.0714% | –
84 | Clc1cccc(N2CCNCC2)c1 | 0.501% [at 46 µM] | –
85 | CC(C)CP(=S)(S)CC(C)C | 0.0403% | –
86 | Cc1cc(C)nc(Nc2ccccc2)n1 | -0.0867% | –

Row | SMILES | fluorescence, relative to Rose Bengal | outcome
87 | CN(N=O)C(N)=O | -0.0275% | –
88 | C#C[C@]1(O)C=C[C@H]2[C@@H]3CCC4=CC(=O)CC[C@@H]4[C@H]3CC[C@@]21CC | 0.433% [at 46 µM] | –
89 | Nc1ccccc1Cl | -0.0097% | –
90 | Cc1cccc(C#N)c1 | -0.0142% | –
91 | CN1CCC(O)(c2ccc(F)cc2)C(C(=O)c2ccc(F)cc2)C1 (stereo unspecified) | -0.117% [at 46 µM] | –
92 | ClCC(Cl)(Cl)Cl | -0.0104% [at 95.7 µM] | –
93 | CCC/C(=N\OCC)C1=C(O)CC(CC(C)SCC)CC1=O (stereo unspecified) | 0.131% | –
94 | [O]=[Cd] | – | inactive
95 | CCOC(=O)NC(=S)Nc1ccccc1NC(=S)NC(=O)OCC | 0.101% | –
96 | C=C(C)[C@@H]1CC=C(C=O)CC1 | 0.164% | –
97 | O=C(N[C@H]1CN2CCC1CC2)c1cc2ccoc2cn1 | -0.0099% | –
98 | CNC(=O)O/N=C(\C)SC | 0.191% | –
99 | O=NN1CCN(N=O)CC1 | 0.396% | –
100 | C[C@@H]1CN(C2CCC(C#N)(c3ccc(F)cc3)CC2)CC[C@]1(C(=O)O)c1ccccc1 (stereo partly specified) | -0.0454% [at 18.6 µM] | –
101 | CC(CC(C#N)(c1ccccc1)c1ccccc1)N(C)C (stereo unspecified) | -0.0133% | –
